Epigenetic mod: epigenetic GFP locus derepression in mouse cells | mouse C127i GFP locus derepression, cytometry, 30 h | Potency, µM (highest dose often 46.1 µM) | 68,000 compounds, 0.09% hits
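Murine C127i mammary cells carrying a silenced, stably integrated CMV-driven GFP reporter were treated with compound for 30 hours at 37 C. After PBS washes, GFP-positive cells were counted by laser-scanning microplate cytometry.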
USP2a inhib: inhibitors of human ubiquitin-specific protease USP2a; O75604; USP2a enzymatic assay, qHTS inhibition; Potency, µM (series often up to 38.3 µM), hits mostly inhibitors; 60,000 compounds, 0.1% hits; also: nearly all actives have a fitted effect of over 60% in size
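Coupled readout: USP2-cleaved Ub-PLA2 (20nM final) turns over NBD C6-HPC (20uM final), Ex 460nm/Em 535nm after 2.5 h, time-zero read flagging artifacts. Enzyme (20nM final, pH 8.0 Tris) given 30 min RT with compound first; NEM defines full inhibition.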
HBB splicing: hemoglobin beta splicing modulation; HBB splicing reporter cell assay, activation; EGFP reporter with mutant IVS2-654 intron; response scale: normalised to 500 nM splice-correcting PNA; Potency, µM (highest dose often 46.1 µM), most hits filed as activators; 65,000 compounds, 0.06% hits; AID 925
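Compounds were applied for 2 days to HeLa EGFP-654 cells, 500/well in Optimem with 2% FCS. The reporter's EGFP is disrupted by mis-splicing of beta-globin intron IVS2-654. Readout: summed well GFP fluorescence from 488 nm laser scanning; reference was 500 nM antisense […] 654 PNA.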
Caspase-7 inhib: caspase-7 (human) inhibition, allosteric or competitive; 75,000 compounds, 0.02% hits; P55210; recombinant caspase-7, Ac-DEVD-AFC fluorescence rate; Potency, µM (series often up to 57.5 µM), usual class: inhibitors; active = well fitted inhibition curve with a large enough effect in the main read-out, with a control signal flat, not every such curve was filed as active; inconclusive = small, poorly fitted or top-dose-only effect, or a change in a side signal
UbGFP stabilizer: proteasome inhibitors stabilizing ubiquitin-GFP reporter | Ubiquitin-GFP reporter cells, proteasome inhibition, GFP fluorescence; response scale: untreated = 0%, 10 µM MG-132 = 100% | Potency, µM (doses to about 45.9 µM), usual class: activators | 67,000 tested, under 10 active | AID 526; active = well fitted activation curve with a large enough effect, not every such curve was filed as active; inconclusive = small, poorly fitted or top-dose-only effect, or another doubt; inactive = no such curve, though single readings can be large or run the other way
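U2OS cells expressing ubiquitin(G76V)-GFP, seeded overnight in 0.5% FBS medium, then treated 4 hr at 37 C across 46 uM to 2.9 nM. GFP-positive cells counted by laser cytometry (488 ex/515 em); %activity scaled between basal and 10 uM MG-132.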
Caspase-1 inhib: blocks human caspase-1 allosterically or competitively | Caspase-1 enzyme, Ac-WEHD-AFC fluorogenic rate | Potency, µM (doses to about 57.5 µM), most hits filed as inhibitors | 75,000 compounds, 0.03% hits | AID 900
Each line names hits and unclear results; the compound was inactive in the other large screens. Sampled rows, rich in hits. Any-hit rate of the full collection: about 0.24%. Unless noted, calls follow the shape of the dose curve; as a rule, active = well fitted curve in the direction sought with a large enough effect; inconclusive = small, poorly fitted or top-dose-only effect, or another doubt; inactive = no such curve, though single readings can be large; an effect the other way counts as inactive or inconclusive.

Cc1coc(NC(=O)CSc2nc(-c3ccncc3)cc(C(F)(F)F)c2C#N)n1	Epigenetic mod 10µM (no result: HBB splicing)
CCN1C(=O)c2cccc3c(NC(=O)c4ccc5c(c4)OCCO5)ccc1c23	Epigenetic mod 13µM
O=C1c2ccc(O)c(O)c2C(=O)c2c(O)ccc(O)c21	USP2a inhib 4µM (no result: Epigenetic mod, HBB splicing, UbGFP stabilizer)
CSc1ncnc2c1ncn2CC(=O)[C@H]1CC[C@H]2[C@H]3CCC4=CC(=O)CC[C@@]4(C)[C@@H]3CC[C@@]12C	none (no result: USP2a inhib)
O=C1[C@@H]2C=CC=CC2=NC(=S)N1CCN1CCC(=C(c2ccc(F)cc2)c2ccc(F)cc2)CC1	none
CCCn1c2ccccc2c2nc3ccccc3nc21	USP2a inhib inconclusive, Caspase-7 inhib inconclusive (no result: Caspase-1 inhib)
COc1cccc(Nc2ncc3nc(-c4cccs4)c(=O)n(Cc4cccs4)c3n2)c1	HBB splicing 13µM, Caspase-7 inhib inconclusive (no result: Caspase-1 inhib)
Cc1c(Cl)cccc1NC(=O)c1cc(-c2ccc(O)cc2)on1	none (no result: USP2a inhib)
O=C(OCC1OC(OC(=O)c2cc(O)c(O)c(OC(=O)c3cc(O)c(O)c(O)c3)c2)[C@@H](OC(=O)c2cc(O)c(O)c(OC(=O)c3cc(O)c(O)c(O)c3)c2)C(OC(=O)c2cc(O)c(O)c(OC(=O)c3cc(O)c(O)c(O)c3)c2)C1OC(=O)c1cc(O)c(O)c(OC(=O)c2cc(O)c(O)c(O)c2)c1)c1cc(O)c(O)c(OC(=O)c2cc(O)c(O)c(O)c2)c1 (some centres undefined)	USP2a inhib 1µM, Caspase-7 inhib inconclusive, Caspase-1 inhib inconclusive (no result: Epigenetic mod, HBB splicing, UbGFP stabilizer)
COc1cc(NCC[C@@H]2CCCCN2)c2ncccc2c1	none (no result: USP2a inhib)
O=C(/C=C\c1ccc(O)c(O)c1)OCCc1ccccc1	none
COc1cc(N[C@@H](C)CCCN)c2ncccc2c1	Caspase-1 inhib 2.5µM
CN(C)S(=O)(=O)c1ccc2c(c1)/C(=C/c1cc3c([nH]1)CCCC3)C(=O)N2	Epigenetic mod 16µM, HBB splicing 4µM
CNC(=O)Oc1ccc2c(c1)C1(C)CCN(C)C1N2C (centres undefined)	none (no result: Epigenetic mod, USP2a inhib, HBB splicing, UbGFP stabilizer)
O=c1oc2ccccc2n1CCn1c2ccccc2c2nc3ccccc3nc21	USP2a inhib 10µM
CS(=O)(=O)N(CC(=O)O)c1ccccc1	none (no result: Epigenetic mod, USP2a inhib, HBB splicing, UbGFP stabilizer)
N#Cc1c(-c2ccco2)c2c([nH]c1=S)CCCC2	USP2a inhib 13µM, Caspase-1 inhib inconclusive
O=C1C=CC2=C3c4cc(O)c(O)cc4C[C@@]3(O)COC2=C1O	none (no result: USP2a inhib, HBB splicing, Caspase-7 inhib, Caspase-1 inhib)
O=C(O)CCCCCC[C@@H]1C(=O)NC(=O)N1CC[C@@H](O)C1CCCCC1	none (no result: USP2a inhib, Caspase-7 inhib, Caspase-1 inhib)
CCCCCC[C@@H]([C@H](C)O)n1cnc2c(N)ncnc21	none
COc1ccc(-c2nc3cnc(Nc4cccc(OC)c4)nc3n(CCC#N)c2=O)cc1	HBB splicing inconclusive, Caspase-7 inhib inconclusive, UbGFP stabilizer inconclusive (no result: Caspase-1 inhib)
COc1ccccc1OC1=NS(=O)(=O)c2ccccc21	none (no result: HBB splicing)
COc1cccc(Nc2ncc3nc(-c4cccs4)c(=O)n(-c4ccccc4)c3n2)c1	Epigenetic mod 4µM, HBB splicing 10µM, Caspase-7 inhib inconclusive, UbGFP stabilizer inconclusive (no result: Caspase-1 inhib)
CCN1CCC[C@@H]1CNC(=O)c1c(OC)ccc(I)c1O	none (no result: USP2a inhib, Caspase-7 inhib, Caspase-1 inhib)
CCN(CC)c1cccc(OC2=NS(=O)(=O)c3ccccc32)c1	Epigenetic mod 3.2µM
COc1cccc(Nc2ncc3nc(-c4ccc(Cl)cc4)c(=O)n(CCC#N)c3n2)c1	HBB splicing 10µM, Caspase-7 inhib inconclusive, UbGFP stabilizer inconclusive (no result: Caspase-1 inhib)
CCN1C(=O)c2cccc3c(NC(=O)C4CCCCC4)ccc1c23	none (no result: UbGFP stabilizer)
COc1ccccc1-c1cc(C(=O)N2CCc3ccccc3C2)no1	none (no result: USP2a inhib)
COc1ccc(N(C)S(=O)(=O)c2ccc3c(c2)CCC(=O)N3)cc1	none
CCNc1ncc2nc(-c3cccs3)c(=O)n(-c3ccccc3)c2n1	HBB splicing 13µM, Caspase-7 inhib inconclusive, UbGFP stabilizer inconclusive (no result: Caspase-1 inhib)
Cc1ccc(N2C(=O)[C@@H]3[C@H](C2=O)C2c4ccccc4C=CN2[C@@H]3C(=O)c2ccco2)c(C)c1 (some centres undefined)	Caspase-7 inhib inconclusive, Caspase-1 inhib 13µM (no result: UbGFP stabilizer)
COC(=O)[C@@H](NC(=O)c1cc(-c2ccccc2)nc2ccccc12)c1ccccc1	none (no result: USP2a inhib, Caspase-7 inhib, Caspase-1 inhib)
COC(=O)/C(=C1/Oc2cc(C)oc(=O)c2S1)C(F)(F)F	Epigenetic mod 10µM (no result: USP2a inhib, HBB splicing, Caspase-7 inhib, UbGFP stabilizer, Caspase-1 inhib)
N#C/C(=C/c1ccc(N2CCCCCC2)o1)c1ccc(F)cc1	Epigenetic mod 3.2µM, HBB splicing inconclusive
COc1ccc(NC(=O)CN2CCN(c3ccc(Cl)cc3)CC2)c(OC)c1	USP2a inhib 13µM
S=C([S-])NCCNC(=S)[S-].[Zn+2]	none (no result: Epigenetic mod, USP2a inhib, UbGFP stabilizer)
COc1cccc(Nc2ncc3ncc(=O)n(Cc4cccs4)c3n2)c1	Caspase-7 inhib inconclusive (no result: Caspase-1 inhib)
CC(C)c1ccc2c(c1)CC[C@@H]1[C@@](C)(CN)CCC[C@@]21C	none (no result: USP2a inhib, HBB splicing, Caspase-7 inhib, Caspase-1 inhib)

Screening data as filed in PubChem BioAssay.
